Among all 310,000 compounds or so, about 2,200 (0.71%) showed an effect of 50% or more. Effects have a minus sign here. The entries come from a sample that favours strong results as a whole.
What follows are compounds tested against human ether-à-go-go-related gene (hERG) potassium channel (human, UniProt Q12809) (assay: primary screen, population patch clamp on CHO cells stably expressing hERG; higher = less effect of the substance).
Chain of human ether-à-go-go-related gene (hERG) potassium channel (Q12809 whole entry, looked up): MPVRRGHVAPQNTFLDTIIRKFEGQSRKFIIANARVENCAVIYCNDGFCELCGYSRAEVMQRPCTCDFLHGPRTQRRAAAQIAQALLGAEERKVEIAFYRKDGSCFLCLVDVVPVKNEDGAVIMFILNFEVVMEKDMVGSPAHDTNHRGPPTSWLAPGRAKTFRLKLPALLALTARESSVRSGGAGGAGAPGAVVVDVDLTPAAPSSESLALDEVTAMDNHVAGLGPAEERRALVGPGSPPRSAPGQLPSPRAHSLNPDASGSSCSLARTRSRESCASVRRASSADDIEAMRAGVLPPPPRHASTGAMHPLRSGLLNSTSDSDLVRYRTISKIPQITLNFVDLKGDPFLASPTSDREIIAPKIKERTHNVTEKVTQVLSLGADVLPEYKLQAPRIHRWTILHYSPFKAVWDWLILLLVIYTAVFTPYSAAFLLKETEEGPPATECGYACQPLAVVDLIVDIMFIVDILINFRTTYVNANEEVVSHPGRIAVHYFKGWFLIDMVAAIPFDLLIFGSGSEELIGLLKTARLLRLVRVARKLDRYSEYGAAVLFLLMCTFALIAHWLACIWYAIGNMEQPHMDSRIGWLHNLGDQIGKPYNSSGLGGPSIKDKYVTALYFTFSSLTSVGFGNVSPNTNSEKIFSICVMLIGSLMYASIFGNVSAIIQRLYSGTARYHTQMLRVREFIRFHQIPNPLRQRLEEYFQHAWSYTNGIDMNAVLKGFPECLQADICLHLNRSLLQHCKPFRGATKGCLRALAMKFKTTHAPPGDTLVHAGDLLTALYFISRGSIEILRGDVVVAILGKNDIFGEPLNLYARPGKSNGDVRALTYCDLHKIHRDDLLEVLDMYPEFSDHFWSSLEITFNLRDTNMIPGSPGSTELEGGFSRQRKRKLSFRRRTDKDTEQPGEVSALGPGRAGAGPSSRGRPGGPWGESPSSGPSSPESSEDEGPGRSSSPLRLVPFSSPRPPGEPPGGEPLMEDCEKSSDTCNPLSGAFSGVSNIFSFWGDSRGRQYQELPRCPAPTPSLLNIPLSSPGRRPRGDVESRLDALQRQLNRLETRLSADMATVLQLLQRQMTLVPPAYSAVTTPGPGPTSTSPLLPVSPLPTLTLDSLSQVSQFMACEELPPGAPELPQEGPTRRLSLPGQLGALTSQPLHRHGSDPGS

Row | Compound | hERG current change (%, negative = inhibition) at 1uM [%]
1 | O=C(Nc1cccc(O)c1)c1ccc(C(=O)c2ccccc2)o1 | -1.55
2 | COc1ccc(N2CCN(Cc3oc(CO)cc(=O)c3O)CC2)cc1 | 2.29
3 | COc1ccc(NC(=O)CN2CCN(CC(=O)Nc3ccc(F)cc3)CC2)cc1Cl | -88.6
4 | COc1ccc(CN2CCN(Cc3ccc(C(F)(F)F)cc3)CC2)cc1.O=C(O)C(=O)O | -24.5
5 | Cc1cccn2c(CN3CCCC(c4ccccc4)C3)c(C(=O)N3CCOCC3)nc12 (centres unmarked) | -53.3
6 | COc1ccc(CNCCc2ccc(Cl)cc2)cc1OCc1ccccc1 | -52.2
7 | CC(=O)O.Cc1nc(NCCc2ccc(F)cc2)c(C#N)c(C)c1[N+](=O)[O-] | -41.9
8 | OC1CCCN(CC(O)COc2ccc(-c3ccccc3)cc2)C1 (centres unmarked) | -0.151
9 | COc1cccc(NC(=O)NCCCCc2ccccc2)c1 | -0.169
10 | Cc1ccc2c(c1)N(C(=O)CCC(=O)NCCCN1CCN(C)CC1)CC(C)O2 (centres unmarked) | 8.82
11 | N#Cc1cncc(-c2ccc3c(c2)OCCOCCOCCOCCOCCO3)n1 | -95.2
12 | Cc1ccc(C)c(COc2coc(CN3CCN(C(=O)c4ccco4)CC3)cc2=O)c1 | -95.9
13 | CCOc1cc(C(=O)NC(C)c2ccncc2)cc(OCC)c1OCC (centres unmarked) | -1.97
14 | O=C(CN1CCN(CC(=O)Nc2ccc(Cl)cc2)CC1)Nc1ccc(F)cc1 | -86.9
15 | Cc1ccccc1OCC(O)Cn1c(=N)n(Cc2ccccc2)c2ccccc21.Cl (centres unmarked) | -48.4
16 | C=CCNC(=S)N1CCN(CCN=Cc2c(C)[nH]n(-c3ccc([N+](=O)[O-])cc3)c2=O)CC1 | -27.3
17 | Cc1ccccc1C(=O)Nc1ccnn1C1CCN(Cc2ccncc2)CC1 | -3.47
18 | CSCCC1NC(=O)N(CC(=O)Nc2cc(C)on2)C1=O (centres unmarked) | 9.03
19 | CC(C)C(C)NC(=O)CSc1nnc(-c2c[nH]c3ccccc23)o1 (centres unmarked) | 4.32
20 | Cc1cc(C)c(S(=O)(=O)N2CCCCC2CCNC(=O)C(=O)NCCN2CCOCC2)c(C)c1 (centres unmarked) | 6.75
21 | O=S(=O)(c1ccccc1)N1CCN(Cc2ccc(Cl)cc2)CC1 | -2.04
22 | COCCCn1c(=NC(=O)c2ccccc2)c(C#N)cc2c(=O)n3cccc(C)c3nc21 | -49

Row | Compound | hERG current change (%, negative = inhibition) at 1uM [%]
23 | Cc1nnsc1C(=O)NNC(=O)c1cccc2ccccc12 | 9.5
24 | CCOC(=O)c1sc(-c2ccccc2)nc1C | 9.24
25 | Cc1ccc(-n2nc(C)c3c2OC(N)=C(C#N)C3c2cccs2)cc1 (centres unmarked) | 9.08
26 | Cc1ccc(CN2C3CCCC2CC(NC(=O)Nc2cccc(F)c2)C3)cc1 (centres unmarked) | -85.2
27 | Cl.O=S(=O)(c1ccc2ccccc2c1)N(CC(O)CN1CCOCC1)c1ccccc1 (centres unmarked) | -21.2
28 | CCN(C(=O)CSc1nc2cc(C(=O)OC)ccc2c(=O)n1Cc1ccco1)c1cccc(C)c1 | 7.87
29 | COc1ccc(C(=O)NC2CC2)cc1OC1CCN(Cc2ccc(F)cc2F)CC1 | -75.1
30 | Cl.OC(COCc1cccs1)CN1CCCCCC1 (centres unmarked) | -5.74
31 | Nc1nc2ccc(-c3nc4ccccc4o3)cc2s1 | 11.2
32 | CCCC(=O)Nc1nc2ccc(NC(=O)c3ccccc3F)cc2s1 | 14.1
33 | O=C(NCc1ccccn1)c1ccc(OC2CCN(Cc3ccc(F)cc3F)CC2)cc1 | 0.219
34 | COc1ccccc1C(=O)NC(=O)CSc1nncn1C | 18.2
35 | COC(=O)C(NC(=O)c1c(C)nn(C)c1Cl)c1ccccc1 (centres unmarked) | 14.2
36 | COc1cccc(CN2CCCC(C(=O)c3ccc4c(c3)OCO4)C2)c1O (centres unmarked) | -44.6
37 | CCOc1cccc2sc(N(CCCN(C)C)C(=O)Cc3ccccc3)nc12.Cl | -83.7
38 | CCCCN(CC)Cc1c(C)[nH]c2c(ccc3ccccc32)c1=O | -49.6
39 | CCN1CCN(c2nc(-c3ccccc3)nc3ccccc23)CC1 | -30.4
40 | COc1cccc(NC(=O)C(NCC(C)(C)CN(C)C)c2ccccc2)c1.O=C(O)C(=O)O (centres unmarked) | -12.7
41 | COc1ccc2c(ccc[n+]2CC(=O)c2ccc(C)cc2)c1.[Br-] | 8.14
42 | CCN1C(=O)/C(=C\N2CCN(c3cccc(Cl)c3)CC2)SC1=S | 6.97
43 | COCCn1c(=N)c(C(=O)NCc2ccco2)cc2c(=O)n3ccccc3nc21 | -88
44 | COc1ccc(CC(NC(C)=O)C(=O)NC2CCN(C(=O)Nc3ccc(Cl)cc3)CC2)cc1OC (centres unmarked) | 10.2
